Our source for the growth values is PubChem BioAssay (NCI).

Among the test systems are SK-MEL-2 melanoma; EKVX NSCLC; SN12C renal; UO-31 renal; TK-10 renal; ACHN renal; CAKI-1 renal; A498 renal; CCRF-CEM leukemia; MOLT-4 leukemia; RPMI-8226 leukemia; OVCAR-8 ovarian; OVCAR-5 ovarian; OVCAR-4 ovarian; SK-OV-3 ovarian; IGROV1 ovarian; OVCAR-3 ovarian; HS 578T breast; NCI/ADR-RES ovarian; SR leukemia.
Holding throughout (assay): NCI-60 one-dose screen, 48 h (100 = growth as untreated, 0 = no growth, -100 = all killed)
Common to all, as to conditions: 10 µM unless noted

The structures appear in SMILES notation. The panel holds about 83,000 compounds, 20% with a hit somewhere; the sample as a whole holds those more often.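 For each line, cells grew in 96-well plates with the test compound present at a single concentration for 48 hours.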 A number with no mark means an inactive call. Calls of active or inactive are those of the source. How the source made its calls: active means growth percent below 10; inactive means the rest.

Turning to `CSc1nc(Nc2cccc(NC(=O)/C(C#N)=C/c3c(Cl)cccc3Cl)c2)c(C#N)c(-c2cccc([N+](=O)[O-])c2)n1`, the growth with SK-MEL-2 melanoma was 52.8%; in the test with EKVX NSCLC it was 56.7%; in the test with SN12C renal, 44.6%; in the test on UO-31 renal, 33.7%; in the test on TK-10 renal, 99.6%; in the test with ACHN renal, 57.9%. In addition, the growth with CAKI-1 renal was 24.5%; in the test with A498 renal, 73.5%; in the test with CCRF-CEM leukemia, 43.3%; in the test on MOLT-4 leukemia it was 23.9%; with RPMI-8226 leukemia, 26.8%; in the test on OVCAR-8 ovarian, 53.6%. Also, the growth in the test with OVCAR-5 ovarian is 67.5%; in the test with OVCAR-4 ovarian, 49.7%; with SK-OV-3 ovarian, 99.2%; in the test on IGROV1 ovarian it was 29.2%; with OVCAR-3 ovarian, 31%; with HS 578T breast it was 66.9%. In addition, in the test on NCI/ADR-RES ovarian, the growth is 60.5%.

As to `N#C/C(=C\c1ccc(-c2ccc(Cl)c(Cl)c2)o1)c1nc(-c2ccco2)cs1`, the growth was 108% in the test with SK-MEL-2 melanoma; 52.4% with EKVX NSCLC; 98.6% in the test with SN12C renal; 69.2% with UO-31 renal; -7.19% (active) in the test with TK-10 renal; 94% in the test with ACHN renal. Moreover, the growth in the test with CAKI-1 renal was 81.3%; with A498 renal, 94.2%; in the test with CCRF-CEM leukemia, 94.1%; in the test with MOLT-4 leukemia, 104%; with RPMI-8226 leukemia, 63.6%; with OVCAR-8 ovarian, 101%. Also, the growth with OVCAR-5 ovarian is 55.7%; in the test on OVCAR-4 ovarian it was 37.6%; in the test with SK-OV-3 ovarian, 85.1%; with IGROV1 ovarian it was 40.5%; in the test with HS 578T breast, 97.4%; in the test with NCI/ADR-RES ovarian, 101%.

`COC(=O)c1ccc(Cn2cnc3c(N)ncnc32)cc1`: the growth in the test with SK-MEL-2 melanoma was 90.8%; in the test with EKVX NSCLC, 102%; in the test on SN12C renal, 102%; in the test with UO-31 renal, 89.9%; with TK-10 renal, 86.3%; in the test on ACHN renal, 101%. Further, the growth in the test with CAKI-1 renal was 103%; in the test with A498 renal, 104%; with CCRF-CEM leukemia it was 102%; with MOLT-4 leukemia, 93.2%; in the test on RPMI-8226 leukemia, 104%; in the test on OVCAR-8 ovarian, 112%. The growth was 115% in the test on OVCAR-5 ovarian; 107% with SK-OV-3 ovarian; 126% with IGROV1 ovarian; 118% in the test with OVCAR-3 ovarian; 95.4% with HS 578T breast; 110% in the test on NCI/ADR-RES ovarian.

With `CC[C@@H](C(=O)[C@@H](C)[C@@H](O)[C@H](C)[C@@H]1O[C@@H]([C@@H](CC)C(=O)O)CC[C@@H]1C)[C@H]1OC2(C=C[C@@H](O)[C@]3(CC[C@@](C)([C@H]4CC[C@](O)(CC)[C@H](C)O4)O3)O2)[C@H](C)C[C@@H]1C` (some centres undefined), the growth in the test on SK-MEL-2 melanoma was -55.1% (active); in the test with EKVX NSCLC, 34.3%; with SN12C renal, 16.1%; in the test on UO-31 renal, 20.4%; in the test with TK-10 renal it was 29.7%; in the test with ACHN renal, 33.4%. Moreover, the growth with CAKI-1 renal was 18.2%; with A498 renal, -79.2% (active); in the test with CCRF-CEM leukemia, 0.899% (active); in the test with MOLT-4 leukemia it was -8.95% (active); in the test with RPMI-8226 leukemia, -36.1% (active); in the test with OVCAR-8 ovarian, 31.9%. For the same compound, the growth in the test on OVCAR-5 ovarian was 57.7%; in the test on OVCAR-4 ovarian, 35.8%; with SK-OV-3 ovarian, 30.2%; in the test with IGROV1 ovarian, 40.2%; with OVCAR-3 ovarian, 14.6%; in the test on HS 578T breast, 30%. For the same compound, in the test on NCI/ADR-RES ovarian, the growth is 29.6%.

Consider `COc1cc(C=Nc2oc(-c3ccccc3)c(-c3ccccc3)c2C#N)cc(CN2CCCCC2)c1O`, for which the growth in the test on SK-MEL-2 melanoma was 103%; in the test with EKVX NSCLC, 95%; in the test with SN12C renal, 99.5%; in the test on UO-31 renal it was 73.6%; with TK-10 renal, 107%; in the test with ACHN renal, 99.6%. For the same compound, the growth in the test with CAKI-1 renal was 86.6%; in the test on A498 renal it was 72.3%; with CCRF-CEM leukemia, 101%; with MOLT-4 leukemia, 86.8%; in the test with RPMI-8226 leukemia, 100%; in the test on OVCAR-8 ovarian, 105%. Further, the growth with OVCAR-5 ovarian is 97%; in the test with OVCAR-4 ovarian, 91.6%; in the test with SK-OV-3 ovarian it was 116%; with IGROV1 ovarian, 99.6%; in the test with HS 578T breast, 95.9%; in the test with NCI/ADR-RES ovarian it was 95.7%.

In the case of `O=C(O)c1ccc(NC(=O)c2ccc(-c3cccc([N+](=O)[O-])c3)o2)cc1`, the growth is 102% with SK-MEL-2 melanoma; 93.6% with EKVX NSCLC; 93.2% in the test with SN12C renal; 77.8% in the test with UO-31 renal; 102% in the test on TK-10 renal; 104% in the test with ACHN renal. The growth was 88% in the test with CAKI-1 renal; 110% in the test on A498 renal; 106% in the test with CCRF-CEM leukemia; 109% in the test on MOLT-4 leukemia; 101% in the test on RPMI-8226 leukemia; 103% in the test with OVCAR-8 ovarian. In addition, the growth in the test with OVCAR-5 ovarian was 106%; with OVCAR-4 ovarian, 93.9%; in the test on SK-OV-3 ovarian it was 98.8%; with IGROV1 ovarian, 92.2%; in the test with OVCAR-3 ovarian, 102%; in the test with HS 578T breast it was 90.7%. Besides, the growth with NCI/ADR-RES ovarian was 98.5%.

Take `COc1cc(C(=O)/C=C/c2cccnc2Nc2ccc(Cl)cc2)cc(OC)c1OC`: the growth with SK-MEL-2 melanoma is -65% (active); in the test on EKVX NSCLC, 23.7%; in the test with SN12C renal, -58.7% (active); in the test with UO-31 renal, -99.3% (active); in the test with TK-10 renal it was -68.5% (active); in the test with ACHN renal, -97.1% (active). Moreover, the growth in the test on CAKI-1 renal is -6.13% (active); with CCRF-CEM leukemia, -10.8% (active); in the test with MOLT-4 leukemia, -6.63% (active); in the test on SR leukemia, 5.22% (active); with RPMI-8226 leukemia it was -30.2% (active); in the test on OVCAR-8 ovarian, -17.6% (active). Moreover, the growth with OVCAR-5 ovarian is -78.3% (active); in the test on OVCAR-4 ovarian, -90.4% (active); with SK-OV-3 ovarian, -5.2% (active); in the test with IGROV1 ovarian it was -60.9% (active); with OVCAR-3 ovarian it was -97.1% (active); in the test on HS 578T breast, 29.4%. Besides, the growth with NCI/ADR-RES ovarian is 3.59% (active).

Take `C=C(C)[C@@H]1CC[C@]2(C(=O)OC)CC[C@]3(C)[C@H](CC[C@@H]4[C@@]5(C)C/C(=C/c6ccc(OC)cc6)C(=O)C(C)(C)[C@@H]5CC[C@]43C)[C@@H]12`: the growth in the test on SK-MEL-2 melanoma is 104%; with EKVX NSCLC it was 84.7%; in the test on SN12C renal, 84.9%; with UO-31 renal it was 79.7%; in the test with TK-10 renal, 107%; in the test on ACHN renal, 90.5%. The growth with CAKI-1 renal is 90.5%; with A498 renal, 93.7%; in the test on CCRF-CEM leukemia it was 58.8%; with MOLT-4 leukemia it was 58.3%; in the test on RPMI-8226 leukemia, 54.8%; in the test on OVCAR-8 ovarian, 102%. The growth is 93.4% in the test on OVCAR-5 ovarian; 85.8% in the test with OVCAR-4 ovarian; 102% in the test with SK-OV-3 ovarian; 100% with IGROV1 ovarian; 86.7% with OVCAR-3 ovarian; 94.9% in the test on HS 578T breast. Further, the growth in the test with NCI/ADR-RES ovarian was 93.2%.
